This passage reports growth results from PubChem BioAssay (NCI).

Holding throughout (test): NCI-60 one-dose screen, 48 h (100 = growth as untreated, 0 = no growth, -100 = all killed)
The test system of one assay is HCT-15 colon. The conditions noted are these: 10 µM unless noted.
The subject of another assay is HT29 colon. To be noted: 10 µM unless noted.
The test system of another assay is SNB-75 CNS. The conditions noted are these: 10 µM unless noted.
The next assay relates to SNB-19 CNS. The conditions noted are these: 10 µM unless noted.
In a further assay the test system is U251 CNS. To be noted: 10 µM unless noted.
The next assay has as its system SK-MEL-5 melanoma. To be noted: 10 µM unless noted.
A further assay relates to UACC-62 melanoma. To be noted: 10 µM unless noted.
The subject of another assay is LOX IMVI melanoma. The conditions noted are these: 10 µM.
The test system of the next assay is SK-MEL-28 melanoma. The conditions noted are these: 10 µM unless noted.
The subject of another assay is SK-MEL-2 melanoma. The conditions noted are these: 10 µM unless noted.
A further assay deals with SN12C renal. The conditions noted are these: 10 µM unless noted.
For the next assay, the system named is UO-31 renal. The conditions noted are these: 10 µM unless noted.
Another assay relates to TK-10 renal. The conditions noted are these: 10 µM unless noted.
The next assay relates to ACHN renal. To be noted: 10 µM unless noted.
In a further assay the test system is CAKI-1 renal. To be noted: 10 µM unless noted.
In the next assay the test system is CCRF-CEM leukemia. The conditions noted are these: 10 µM unless noted.
Another assay relates to MOLT-4 leukemia. The conditions noted are these: 10 µM unless noted.
The next assay relates to PC-3 prostate. To be noted: 10 µM unless noted.
Another assay deals with EKVX NSCLC. The conditions noted are these: 10 µM unless noted.
For the next assay, the system named is A498 renal. The conditions noted are these: 10 µM unless noted.

About 83,000 compounds went through this panel and 20% of them were active in at least one assay; those are over-represented in the sample as a whole.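 Step 1: grow cells in 96-well plates. Step 2: add test compound at a single concentration. Step 3: incubate 48 h. Step 4: record percent growth.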 Unmarked numbers belong to inactive results. Activity calls are given as the source filed them. Rule for the calls: active = growth percent below 10; inactive = the rest.

As to `O=C(Nc1ccccc1)c1ccco1`, the growth in the assay on HCT-15 colon was 105%; with HT29 colon, 100%; with SNB-75 CNS, 87%; with SNB-19 CNS it was 107%; with U251 CNS it was 96.1%; in the assay on SK-MEL-5 melanoma it was 104%. Moreover, the growth in the assay on UACC-62 melanoma is 104%; in the assay with LOX IMVI melanoma, 97.6%; with SK-MEL-28 melanoma it was 105%; with SK-MEL-2 melanoma, 99.1%; in the assay with SN12C renal it was 109%; with UO-31 renal, 86.1%. For the same compound, the growth in the assay with TK-10 renal is 98.9%; in the assay with ACHN renal, 107%; in the assay with CAKI-1 renal, 95.9%; with CCRF-CEM leukemia, 107%; with MOLT-4 leukemia, 93.5%.
With `Cc1ccccc1CC(N)C(=O)O` (stereo not given), the growth in the assay on HCT-15 colon is 117%; with HT29 colon, 107%; with SNB-75 CNS it was 91.4%; in the assay on SNB-19 CNS it was 108%; in the assay with PC-3 prostate, 90.4%; in the assay on SK-MEL-5 melanoma, 117%. Further, the growth in the assay on UACC-62 melanoma was 103%; in the assay on LOX IMVI melanoma it was 106%; with SK-MEL-28 melanoma it was 115%; with SK-MEL-2 melanoma it was 109%; in the assay on EKVX NSCLC, 103%; with SN12C renal, 105%. Further, the growth in the assay with UO-31 renal was 91.7%; in the assay with TK-10 renal it was 115%; in the assay on ACHN renal, 100%; in the assay with CAKI-1 renal, 96.6%; with A498 renal, 109%; with CCRF-CEM leukemia, 110%. Further, in the assay on MOLT-4 leukemia, the growth was 109%.
For the compound `CCN(Cc1ccc(Cl)c(Cl)c1)c1ccc2nc(N)nc(N)c2c1C`, the growth with HCT-15 colon was -82.1% (active); with HT29 colon, -79.1% (active); with SNB-75 CNS it was -94.7% (active); with SNB-19 CNS it was -97.4% (active); in the assay on U251 CNS, -92% (active); in the assay on SK-MEL-5 melanoma, -98.2% (active). The growth was -86.1% (active) in the assay on UACC-62 melanoma; -87.5% (active) in the assay with LOX IMVI melanoma; -95.4% (active) in the assay on SK-MEL-28 melanoma; -78% (active) in the assay on SK-MEL-2 melanoma; -56.8% (active) in the assay with EKVX NSCLC; -75.6% (active) in the assay with SN12C renal. In addition, the growth in the assay on UO-31 renal is -82.7% (active); with ACHN renal, -95.6% (active); with CAKI-1 renal, -67% (active); in the assay with A498 renal it was -78.2% (active); with CCRF-CEM leukemia, -5.59% (active); in the assay with MOLT-4 leukemia, -59.5% (active).
For the compound `CC1(C)CC(=O)C=C(N)C1`, the growth was 102% in the assay on HCT-15 colon; 96.1% in the assay on HT29 colon; 76.1% in the assay on SNB-75 CNS; 105% in the assay on SNB-19 CNS; 98.8% with U251 CNS; 131% in the assay with SK-MEL-5 melanoma. Also, the growth in the assay on UACC-62 melanoma is 98.5%; with LOX IMVI melanoma, 98.1%; in the assay with SK-MEL-28 melanoma, 104%; in the assay with SK-MEL-2 melanoma it was 98.4%; in the assay on EKVX NSCLC, 60.3%; in the assay on SN12C renal, 99.3%. The growth in the assay with UO-31 renal was 85.7%; in the assay with ACHN renal it was 107%; with CAKI-1 renal it was 85.1%; in the assay on A498 renal, 85.1%; with CCRF-CEM leukemia it was 124%; in the assay on MOLT-4 leukemia it was 59.5%.
In the case of `CNc1ccccc1C(=O)N/N=C/C=C/c1ccccc1`, the growth in the assay on HCT-15 colon is 33.8%; in the assay with HT29 colon, 3.82% (active); in the assay on SNB-75 CNS it was -15.6% (active); in the assay with SNB-19 CNS it was 53.9%; in the assay with PC-3 prostate it was 18.7%; with SK-MEL-5 melanoma, 18.2%. Further, the growth with UACC-62 melanoma was 49.3%; with LOX IMVI melanoma, 14.7%; in the assay on SK-MEL-28 melanoma, 39.3%; in the assay on SK-MEL-2 melanoma, 3.74% (active); with SN12C renal, 48.7%; in the assay on UO-31 renal, 43.8%. The growth with TK-10 renal is 31.1%; with CAKI-1 renal it was 12.7%; with A498 renal it was -8.31% (active); in the assay on CCRF-CEM leukemia it was 12%; in the assay on MOLT-4 leukemia, 18.5%.
For the compound `O=Cc1ccc(O)c(O)c1`, the growth in the assay on HCT-15 colon was 103%; in the assay with HT29 colon, 105%; in the assay on SNB-75 CNS, 87.2%; with SNB-19 CNS it was 86%; with SK-MEL-5 melanoma, 95.3%; with UACC-62 melanoma it was 98.2%. Besides, the growth with LOX IMVI melanoma is 91.2%; in the assay on SK-MEL-28 melanoma it was 92.4%; with SK-MEL-2 melanoma, 103%; with EKVX NSCLC it was 103%; in the assay on UO-31 renal it was 84.2%; with TK-10 renal, 107%. Besides, the growth is 114% with ACHN renal; 112% in the assay on CAKI-1 renal; 88.4% in the assay on A498 renal; 57.8% in the assay with CCRF-CEM leukemia; 80.5% in the assay with MOLT-4 leukemia.
As to `CCCC(OC(C)=O)c1ccc2c(c1)OCO2` (stereo not given), the growth in the assay with HCT-15 colon is 115%; in the assay on HT29 colon, 103%; with SNB-75 CNS, 96.9%; in the assay with SNB-19 CNS it was 105%; with PC-3 prostate, 102%; in the assay with SK-MEL-5 melanoma, 102%. The growth is 102% in the assay on UACC-62 melanoma; 103% in the assay with LOX IMVI melanoma; 106% in the assay on SK-MEL-28 melanoma; 117% in the assay on EKVX NSCLC; 106% in the assay with SN12C renal; 86.8% with UO-31 renal. The growth was 106% in the assay with TK-10 renal; 111% in the assay on ACHN renal; 101% in the assay on CAKI-1 renal; 96.7% with A498 renal; 105% with CCRF-CEM leukemia; 107% with MOLT-4 leukemia.
Consider `Clc1cccc(Cl)c1C1CSc2ccccc2N=C1c1ccccc1` (stereo not given), for which the growth was 54.7% with HCT-15 colon; 26.8% with HT29 colon; 64.9% with SNB-75 CNS; 97.4% with SNB-19 CNS; 55% in the assay with PC-3 prostate; 86.8% in the assay on SK-MEL-5 melanoma. The growth in the assay with UACC-62 melanoma was 68.9%; with LOX IMVI melanoma it was -4.86% (active); with SK-MEL-28 melanoma, 90.4%; with SK-MEL-2 melanoma, 90.2%; with SN12C renal, 75.5%; with UO-31 renal, 55.3%. Further, the growth with TK-10 renal is 117%; with ACHN renal it was 76.8%; in the assay with A498 renal, 124%; in the assay with CCRF-CEM leukemia, -12.9% (active); with MOLT-4 leukemia it was 20.1%.
Take `Nc1ncnc(Nc2ccccc2)n1`: the growth in the assay with HCT-15 colon was 103%; with HT29 colon it was 108%; with SNB-19 CNS, 109%; with U251 CNS, 111%; in the assay with PC-3 prostate it was 101%; in the assay on SK-MEL-5 melanoma it was 104%. For the same compound, the growth in the assay on UACC-62 melanoma was 115%; in the assay on LOX IMVI melanoma, 104%; in the assay with SK-MEL-28 melanoma, 107%; in the assay on SK-MEL-2 melanoma, 103%; in the assay with EKVX NSCLC, 122%; with SN12C renal, 105%. The growth with UO-31 renal was 86.5%; in the assay with TK-10 renal, 110%; in the assay on ACHN renal, 113%; with CAKI-1 renal, 92.7%; with A498 renal it was 128%; in the assay with CCRF-CEM leukemia, 104%. Also, the growth with MOLT-4 leukemia was 96.2%.
